Out of some 360,000 compounds screened, about 2,900 (0.81%) were called active.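 How the source made its calls: active means inhibition above the mean inhibition across every tested compound plus 3 SD (cut at about 22% in these data); inactive means the rest.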 Only a selection was taken, and actives are over-represented in it overall.
biological target: Perilipin-5 (Homo sapiens) + 1-acylglycerol-3-phosphate O-acyltransferase ABHD5 (Homo sapiens) (UniProt Q00G26+Q8WTS1); test: ABHD5-PLIN5 interaction inhibitors, primary screen, cell lysate, split luciferase complementation, luminescence (AID 602281);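 further: 0% = DMSO only wells and the 100% control is not disclosed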; details: Split G. princeps luciferase complementation, 4 h, at 4 µM, stronger effect = higher value
Sequence (Q00G26 whole entry, looked up): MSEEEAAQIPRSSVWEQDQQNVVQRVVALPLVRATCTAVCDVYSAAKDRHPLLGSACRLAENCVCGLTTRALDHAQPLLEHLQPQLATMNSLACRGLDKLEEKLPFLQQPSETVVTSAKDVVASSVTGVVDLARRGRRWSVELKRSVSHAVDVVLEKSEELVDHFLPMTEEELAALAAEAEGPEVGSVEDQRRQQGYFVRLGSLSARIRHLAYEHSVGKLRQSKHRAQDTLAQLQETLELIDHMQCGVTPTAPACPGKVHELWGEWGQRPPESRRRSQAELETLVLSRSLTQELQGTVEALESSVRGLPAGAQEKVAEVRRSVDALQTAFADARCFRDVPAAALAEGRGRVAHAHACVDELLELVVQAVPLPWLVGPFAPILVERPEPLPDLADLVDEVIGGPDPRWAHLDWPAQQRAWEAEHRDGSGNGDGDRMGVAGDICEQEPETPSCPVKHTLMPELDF
Sequence (Q8WTS1 whole entry, looked up): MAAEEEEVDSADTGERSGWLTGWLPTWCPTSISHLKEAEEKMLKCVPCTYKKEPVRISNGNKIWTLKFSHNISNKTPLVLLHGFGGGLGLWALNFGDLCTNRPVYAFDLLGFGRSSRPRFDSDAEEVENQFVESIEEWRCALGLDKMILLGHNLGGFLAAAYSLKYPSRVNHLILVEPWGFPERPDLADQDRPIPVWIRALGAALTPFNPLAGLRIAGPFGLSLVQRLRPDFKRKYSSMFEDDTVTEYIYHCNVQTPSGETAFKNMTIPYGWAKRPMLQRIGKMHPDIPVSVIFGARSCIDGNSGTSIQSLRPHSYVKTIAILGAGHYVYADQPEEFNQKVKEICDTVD

inhibition, active:
Cc1ccc(-n2nc(-c3ccco3)cc2C(=O)NCc2cccnc2)cc1 36.3%
N#Cc1ccccc1S(=O)(=O)N1CCN(Cc2c(O)ccc3ccccc23)CC1 27.7%
O=C(NC1=CC(=O)c2ccccc2C1=O)c1ccccc1 84.6%
C=C(C)C(=O)O[C@H]1C/C(C)=C\C(=O)/C=C(\C)[C@H](O)[C@@H]2OC(=O)C(=C)[C@@H]21 27%
CC(C)(C)NC(=O)C(CCc1ccccc1)n1c(=O)c(-c2ccccc2)nc2ccccc21 (stereo not given) 22.9%
COC(=O)/C=C\C(=O)Nc1cccc([N+](=O)[O-])c1 41%
Oc1ccc2ccccc2c1N=Nc1nccs1 22.1%
COc1ccc(-n2cc(CNC3CCOCC3)c(-c3cccc(F)c3)n2)cc1 24.7%
O=C(Nc1nc(-c2ccco2)c(-c2ccco2)s1)c1ccco1 25.3%
O=C1C=C(c2ccc(Cl)cc2)C(=O)N1Nc1ccccc1 66.8%
Cc1cc2c(c(=O)n1Cc1ccco1)C(c1ccccc1)C(C#N)=C(N)O2 (stereo not given) 36.4%
CCN1/C(=C\c2ccc3ccccc3[n+]2CC)Sc2cc(C)ccc21 28.2%
Cc1ccc(CS(=O)(=O)c2ncc(Cl)c(C(=O)Nc3nnc(C)s3)n2)cc1 43.2%
CCn1c(SC)nc(O)c(C(c2ccc(OC)c(O)c2)c2c(O)nc(SC)n(CC)c2=O)c1=O 30.9%
Cc1cccc(C)c1NC(=O)C(c1ccc(C(F)(F)F)cc1)n1c(=O)c(-c2ccco2)nc2ccccc21 (stereo not given) 74.7%
CN1CCC[C@@H]1CCO[C@](C)(c1ccccc1)c1ccc(Cl)cc1 24.5%
COc1cccc2sc(N(CCCN(C)C)C(=O)C(c3ccccc3)c3ccccc3)nc12 43.5%
COc1ccc(CNC(=O)/C(C#N)=C/c2cccc(OC)c2OC)cc1 36%

inhibition, inactive:
CCN(CC(=O)Nc1ccc(Cl)c(S(=O)(=O)N(C)C)c1)Cc1nc2ccccc2c(=O)[nH]1 -4.43%
COc1ccc(C(=O)/C=C/c2ccc(-c3ccccc3)cc2)cc1CSCC(=O)O 14.9%
COc1ccc(C2SCCN2S(=O)(=O)c2ccccc2)cc1OC (stereo not given) -4.96%
Cc1cc(C)c2c(n1)sc1c(=O)n(-c3ccccc3)c(=O)[nH]c12 9.86%
CC1(C(=O)O)CCN1C(=O)/C=C/c1ccccc1 (stereo not given) -1.15%
O=C(O)c1cc2ccccc2c(=O)s1 10.5%
COc1ccc(C(C(=O)NCc2ccccc2)n2c(=O)c(-c3ccccc3)nc3ccccc32)cc1 (stereo not given) 18.6%
COCCN(Cc1ccccc1)C(=O)Cc1ccc(S(=O)(=O)N2CCOCC2)s1 -7.33%
O=C(CN(c1cc(C(F)(F)F)ccc1Cl)S(=O)(=O)c1ccccc1)NCc1cccnc1 3.26%
O=C(NCc1ccccn1)c1c(O)c2c([nH]c1=O)CCCC2 3.03%
O=C(c1c(F)cccc1F)N1CCN(S(=O)(=O)c2ccc3c(c2)OCCO3)CC1 -12.9%
COCCNc1nnc(SCC(=O)NNC(=O)c2ccco2)s1 0.13%
Nc1nc(NC(=O)/C=C/c2ccccc2)nn1-c1ccccc1 3.41%
COc1cc2c(C(=O)N(C)c3cc(Cl)ccc3OC)cn(C)c(=O)c2cc1OC -8.81%
Cc1cccc(C(=O)Nc2ccc(C(=O)/C=C/c3cccs3)cc2)c1 12.6%
O=S(=O)(c1ccc2ccccc2c1)N1CCN(S(=O)(=O)N2CCOCC2)CC1 -1.34%
S=C(Nc1ccc(Br)cc1Cl)N1CCC2(CC1)OCCO2 -3.87%
COc1ccc(S(=O)(=O)N2CCCCC2)cc1NC(=O)C1CC(=O)N(c2ccc3c(c2)OCCO3)C1 (stereo not given) 12.7%
CCOC(=O)Cc1csc(NC(=O)CSc2nnc(-c3cccnc3)n2Cc2ccco2)n1 5.88%
CCc1ccc(-c2cc(C)no2)cc1S(=O)(=O)NCCc1ccc(S(N)(=O)=O)cc1 -2.59%
Cc1ccc(-c2nnc(C)c(N3CC(C)OC(C)C3)n2)cc1 (stereo not given) -1.84%
Cc1[nH]c2ccccc2c1C(=O)C(C)Sc1nnc(C2CC2)o1 (stereo not given) -5.93%
O=C(CCC(=O)OCC(F)(F)C(F)F)NCc1ccccc1 -6.31%
O=C(Nc1nonc1-c1ccc(Cl)cc1)c1ccco1 -2.13%
Cc1c(NC(=O)c2cc(-c3ccc(Cl)s3)nc3ccccc23)c(=O)n(-c2ccccc2)n1C 0.07%
CCCCCNC(=O)C(c1ccc(OC)cc1)n1c(=O)c(-c2ccccc2)nc2ccccc21 (stereo not given) 1.61%
O=C(O)c1ccc2c(=O)n3c(nc2c1)/C(=C/c1ccc(Cl)c([N+](=O)[O-])c1)CC3 3.3%
COc1ccccc1C(=O)c1ccccc1C(=O)c1ccccc1 -6.91%
CCCn1c(N)c(N(CCOC)C(=O)C2CCCC2)c(=O)[nH]c1=O -0.19%
Cc1cccc(NS(=O)(=O)c2ccc(C)c(C(=O)NCc3cccnc3)c2)c1 3.74%
COCCN1Cc2cccc(C(=O)Nc3ccccc3OC)c2C1=O 2.14%
O=C1OCCOC2CCCc3oc(-c4ccccc4)c1c32 (stereo not given) -3.07%
N#CCOc1ccc(C2=NO[C@@H]3[C@@H]4C[C@@H]([C@H]5C(=O)N(c6ccc7c(c6)OCO7)C(=O)[C@@H]45)[C@H]23)cc1 -3.78%
CN1CCN(C2Cc3ccc(Cl)cc3Sc3ccc(F)cc32)CC1 (stereo not given) 10.5%
CC(=O)Oc1ccc(N(C(C)=O)S(=O)(=O)c2ccc3ccccc3c2)cc1Br 6.52%
Cc1ccc(NC(=O)Cn2c(C)csc2=O)cc1 0%
O=C(Cc1ccccc1)N1CCN(S(=O)(=O)c2ccc([N+](=O)[O-])cc2)CC1 1.18%
Cn1c2ccccc2c2cc(/C=C(\NC(=O)c3ccccc3)C(=O)NCC(=O)O)ccc21 4.74%
CC[C@@H](C)[C@@H]1CN([C@@H](C)CN2CCC[C@H]2CN2C(N)=NC[C@H]2C(C)C)C(=N)N1CCc1ccc(Cl)c(Cl)c1 11.4%
CCC1(c2ccccc2)NC(=O)N(CC(=O)c2ccc3c(c2)OCO3)C1=O (stereo not given) 6.66%
Cc1[nH]c(C)c(S(=O)(=O)N2CCN(c3cccc(C(F)(F)F)c3)CC2)c1C(=O)N1CCCCC1 -3.87%
COC(=O)[C@@H]1C[C@@]2(O)[C@H](O)[C@H](O)[C@H](O)C[C@H]2N1Cc1ccc(C(C)(C)C)cc1 6.53%
C[C@H](NC(=O)c1[nH]cnc1C(=O)Nc1nccs1)c1ccccc1 1.59%
COc1cc(/C=C(\C#N)C(=O)Nc2ccc3ccccc3c2)c([N+](=O)[O-])cc1OC -3.38%
CCCCN(C(C)=O)c1ccc2c(c1)C1CC2CCN1Cc1ccccc1 (stereo not given) -6.18%
CC1CCCCC1NC(=O)CSc1nnc(-c2ccncc2)n1CCCN(C)C (stereo not given) 3.79%
Cc1nc([N+](=O)[O-])nn1C12CC3CC(CC(Br)(C3)C1)C2 -11.4%
Cc1cccc(C(=O)Nc2ccc(Oc3cnccn3)cc2)c1 3.4%
O=C(Nc1ccccc1N1CCCC1)c1ccc(F)c(S(=O)(=O)N2CCOCC2)c1 -7.04%
COc1ccc(CCNC(=O)CN(c2ccccc2)S(C)(=O)=O)cc1OC 6.8%
Cc1ccc(N(C(=O)c2ccc(CN3CCOCC3)o2)C(C(=O)NCCC(C)C)c2cccs2)c(C)c1 (stereo not given) 5.44%
COC(=O)Nc1ccc(S(=O)(=O)N(C)CC(F)(F)C(F)F)cc1 4.74%
Nc1cc(N2CCCCCC2)c2nonc2c1[N+](=O)[O-] 3.02%
CN(CC(=O)Nc1cccc2c1CCCC2)S(=O)(=O)c1ccc(Cl)cc1 4.76%
CCOc1ccccc1NC(=S)C(=C([O-])c1ccc2c(c1)OCCO2)[n+]1ccc(CC)cc1 -7.74%
CC1CC(C)CN(S(=O)(=O)c2cccc3nonc23)C1 (stereo not given) -3.19%
C[C@H](CO)N1C[C@H](C)[C@@H](CN(C)Cc2ccc(-c3ccccc3)cc2)Oc2ccc(NC(=O)Cn3cnnn3)cc2C1=O 1.64%
CN(C)C(=O)COC(=O)c1cccc(S(=O)(=O)N2CC3(C)CC2CC(C)(C)C3)c1 (stereo not given) -4.49%
CN(C)NC(=O)c1csnc1-c1c(Cl)cccc1Cl -5.5%
COC(=O)C1(C)NC(c2ccc(F)cc2)C2C(=O)N(c3ccccc3)C(=O)C21 (stereo not given) -0.78%
O=C(CCSc1ccccc1)NCCSc1ccccn1 4.14%
COC(=O)Cc1ccc(OC(=O)C2CCN(S(=O)(=O)c3ccc(OC)c(OC)c3)CC2)cc1 4.12%
Cc1ccc(C(=O)CSc2nc3ccccc3c(=O)n2N)o1 -5.64%
O=C(c1ccc2c(c1)C(=O)N(c1ccc(Cl)cc1)C2=O)N1CCN(c2ccccn2)CC1 0.95%
O=C(c1ccc(Cl)c(S(=O)(=O)N2CCCCCC2)c1)N1CCN(c2ccc(O)cc2)CC1 1.37%
COc1ccc(C2=NOC3(CC(=O)N(c4ccc(Cl)cc4)C3=O)C2)c(OC)c1 (stereo not given) 0.13%
Cc1ccc(CS(=O)(=O)CCC(=O)NC2CC2)cc1 0.91%
CCSc1nc(O)c(C(c2cccc(OC)c2)c2c(O)nc(SCC)[nH]c2=O)c(=O)[nH]1 -4.24%
CCC1CCCCN1C(=S)Nc1ccc(S(=O)(=O)Nc2ncccn2)cc1 (stereo not given) -5.25%
CC(C)c1ccc2oc(=O)cc(CN3CCN(Cc4ccccc4)CC3)c2c1 -1.39%
C/C(=C\c1ccccc1)C1NC(=O)c2c(sc3c2CCCC3)N1 (stereo not given) -8.89%
COc1cccc(-c2sc3ccc(OC)cc3c2-c2ccc(OCCN3CCCCC3)cc2)c1 14.8%

From PubChem BioAssay AID602281 (The Scripps Research Institute Molecular Screening Center, 2012)
